Assay outcomes as filed in PubChem.
Rows were chosen to be rich in hits. Some 3.3% of all compounds tested hit in one or more screens of this group.
LDHA block = inhibitors of human lactate dehydrogenase A | purified LDHA, NADH/diaphorase-resazurin fluorescence; active compounds read low | AID 1347041 | activity change, % (values are at about 110 or 230 µM) | actives 0.15% (n = 480,000) | P00338; in the data active means activity change below about -30%
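Remaining NADH was detected by diaphorase (0.133 mg/mL) converting 37 µM resazurin to fluorescent resorufin, read at 0 and 20 minutes. The preceding 5-minute room-temperature reaction used 2 nM LDHA, 0.2 mM sodium pyruvate and 0.06 mM NADH at pH 7.4.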
DRD3 agonist = D3 dopamine receptor (human) agonism. D3R DiscoveRx beta-arrestin cells, luminescence, 90 min. max activation, %. actives 0.58% (n = 410,000). AID 652048; in the data active means max activation above about 30%
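Agonist-mode cell screen: cells plated at 1500/well and incubated overnight at 37 °C, then exposed to library compounds for 90 min at 37 °C. Detection reagent was added for 30–60 min at room temperature, and luminescence was read.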
PI5P4Ka inh = PI5P4K alpha (human) kinase inhibition; max response, %; actives 1.2% (n = 330,000); P48426; PI5P4Kalpha enzyme, ADP-Glo luminescence, 60 min; active compounds read low; active means max response of -50% or lower; further: value at the top dose of about 77 µM
Target sequence (P48426 whole entry, looked up): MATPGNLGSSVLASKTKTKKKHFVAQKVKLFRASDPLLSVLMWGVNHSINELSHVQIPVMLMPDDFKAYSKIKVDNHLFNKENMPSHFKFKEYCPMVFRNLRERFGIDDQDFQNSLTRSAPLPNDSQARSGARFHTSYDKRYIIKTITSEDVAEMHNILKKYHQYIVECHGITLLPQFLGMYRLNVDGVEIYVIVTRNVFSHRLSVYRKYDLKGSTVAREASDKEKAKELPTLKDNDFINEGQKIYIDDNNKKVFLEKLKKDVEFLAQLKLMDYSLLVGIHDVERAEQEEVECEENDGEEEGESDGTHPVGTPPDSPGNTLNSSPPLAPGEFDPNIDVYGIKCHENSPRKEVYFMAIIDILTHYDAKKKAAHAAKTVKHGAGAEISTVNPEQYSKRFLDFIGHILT
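Reactions run in 0.038 M HEPES pH 7.4, 0.28 mM EGTA, 0.1% CHAPS and 5% DMSO, with PI5P4Kalpha, substrate, compound and 5 microM ATP final, one hour at room temperature. Readout is ADP-Glo luminescence.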
PI4K2A inh = blocks human PI4K2A kinase activity; Q9BTU6; purified PI4K2A, ADP-Glo luminescence, 1 h; active compounds read low; activity change, negative = inhibition, % at 76.9 µM; actives 0.13% (n = 420,000); AID 1346378; in the data active means activity change below about -50%
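ADP-Glo luminescence measured ADP generated by PI4K2A enzyme (4 ug/mL before mixing) with 1.2 mM PI substrate (pre-mix) and 300 microM ATP (pre-mix). Tris pH7.5 buffer with MgCl2, Triton X-100; 1 h reaction at ambient temperature.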
DRD3 antagonist = blocks the human D3 dopamine receptor. actives 2.5% (n = 360,000). max response, negative = inhibition, %. AID 652054. D3R cells, DiscoveRx beta-arrestin luminescence, antagonist mode; active compounds read low; in the data active means max response below about -50%
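Cells plated overnight at 1500 cells/well, then exposed to library compounds with dopamine controls for 90 minutes at 37 degrees C. DiscoveRx reagent added for 30–60 minutes at room temperature; luminescence read, quantitative HTS format.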
Each line names hits and unclear results; the compound was inactive in the other large screens; ! = not confirmed by another sample.

COc1cc2c(cc1OC)CN(C(=O)CCNC(=O)c1ccc(Br)cc1)CC2	none
Cc1ccc(N=Cc2c(O)n(-c3ccc4c(c3)OCO4)c(=O)c3ccccc23)cc1	DRD3 antagonist -59
COc1cccc(C2c3c(n[nH]c3C)Nc3[nH]c(=O)[nH]c(=O)c32)c1O (stereo not given)	none (no result: DRD3 agonist, PI5P4Ka inh, PI4K2A inh, DRD3 antagonist)
CC(CCN1CCC(CN2C(=S)NCC2Cc2ccccc2)CC1)c1ccccc1 (stereo not given)	DRD3 antagonist -63
Cc1ccc(C(=O)N2CCN(c3cc(=O)n4nc(-c5ccccc5C)sc4n3)CC2)cc1	none (no result: DRD3 agonist, PI5P4Ka inh, PI4K2A inh, DRD3 antagonist)
O=C(Nc1cccc2ccccc12)C1CC2CCCC(C1)C2=O (stereo not given)	none (no result: DRD3 agonist, PI5P4Ka inh, PI4K2A inh, DRD3 antagonist)
Cc1cc(C(=O)N/N=C/c2cc(Br)cc([N+](=O)[O-])c2O)c2ccccc2n1	PI5P4Ka inh inconclusive, DRD3 antagonist -94.1
OCC1(Cc2ccc(Cl)cc2)CCN(CCCc2ccccc2)CC1	DRD3 antagonist -65.1
O=C(c1ccc2ccccc2c1)N1CCCC1	none
O=C(NCC(c1ccco1)N1CCN(c2ccccc2F)CC1)C(=O)NC1CCCCC1 (stereo not given)	DRD3 agonist 54.2
Cc1ccc2nc(Nc3ccc4[nH]c(=O)[nH]c4c3)c(-n3nc(C)cc3C)nc2c1	DRD3 agonist 69.0 (no result: PI5P4Ka inh)
Cc1cc(C)n(CC(=O)N/N=C/c2cc(Br)cc([N+](=O)[O-])c2O)n1	DRD3 antagonist -66
COc1cccc(C(=O)Nc2ccc(C(=O)c3ccccc3)cc2)c1	none
CCc1ccc(NC(=O)c2cnn3ccccc23)cc1	PI5P4Ka inh inconclusive, PI4K2A inh inconclusive
COc1ccc(S(=O)(=O)N2CCOCC2)cc1NC(=O)c1ccc(S(=O)(=O)N(C)c2ccccc2OC)cc1	none
O=C(O)c1ccc(-c2noc(-c3ccccc3F)n2)cc1	PI4K2A inh -68.5 (no result: DRD3 agonist, PI5P4Ka inh, DRD3 antagonist)
COc1ccc(NC(=O)COc2ncnc3ccc(Br)cc23)c([N+](=O)[O-])c1	none (no result: DRD3 agonist, PI5P4Ka inh, PI4K2A inh, DRD3 antagonist)
CN(C(=O)CSc1nc2cc(C(=O)O)ccc2c(=O)n1Cc1ccccc1)C1CCS(=O)(=O)C1 (stereo not given)	PI5P4Ka inh inconclusive
Nc1ccccc1SC(CC(=O)c1ccccc1)c1cccc([N+](=O)[O-])c1 (stereo not given)	DRD3 antagonist inconclusive
Cc1cccn2c(=O)c3cc(C#N)c(=NC(=O)c4ccco4)n(Cc4ccco4)c3nc12	PI5P4Ka inh inconclusive
COc1cc2sc3ccc(C#Cc4ccc(N)cc4)cc3c(=O)c2cc1OC	DRD3 agonist 34.9
COC(=O)c1[nH]c2ccc(F)cc2c1NS(=O)(=O)c1ccc(F)c(C)c1	none
COc1ccc(/C=N/N2CCN(Cc3ccc(C)cc3)CC2)cc1Br	DRD3 antagonist -92
O=C1/C(=C/c2cccnc2)Sc2ccccc21	none
CC1CCN(CCCCOc2ccc(C(C)(C)C)cc2)CC1	DRD3 antagonist -88
C=CCC(Nc1ccccc1)C12C=CC(O1)C(C(=O)OC)=C2C(=O)OC (stereo not given)	DRD3 antagonist -78.2
COc1ccc(CC2=CC(=O)c3ccccc3C2=O)cc1	PI5P4Ka inh inconclusive, DRD3 antagonist -55.6
CC1CCN(CC(=O)N2c3ccccc3CC2C)CC1 (stereo not given)	none
Cc1cc(O)c2c(c1)C(=O)c1cc(O)cc(O)c1C2=O	PI5P4Ka inh -58
Cc1cccc(Nc2nc(N)c([N+](=O)[O-])c(N3CCN(C)CC3)n2)c1	DRD3 antagonist -63.6
Brc1cccc(C=Nc2cccc3c2CCCC3)c1	none (no result: DRD3 agonist, PI5P4Ka inh, PI4K2A inh, DRD3 antagonist)
CCN(CC(=O)NC(C)(C)C)C(=O)Cn1c(=O)c2c(ncn2C)n(C)c1=O	none (no result: DRD3 agonist, PI5P4Ka inh, PI4K2A inh, DRD3 antagonist)
CC1Cc2ccccc2N1C(=O)CN1CCc2ccccc2C1 (stereo not given)	none
Cc1nc(-c2cccs2)c(CC(=O)N2CCN(c3ccc(F)cc3)CC2)s1	none (no result: DRD3 agonist, PI5P4Ka inh, PI4K2A inh, DRD3 antagonist)
O=C(O)C(Cc1c[nH]c2ccccc12)NCc1ccccc1 (stereo not given)	none (no result: DRD3 agonist, PI5P4Ka inh, PI4K2A inh, DRD3 antagonist)
COc1ccc(N(CC(=O)Nc2c(C)n(C)n(-c3ccccc3)c2=O)S(=O)(=O)c2ccc(C)cc2)cc1OC	DRD3 antagonist -110.9
O=C1/C(=C/c2ccc(F)c(F)c2)Cc2ccccc21	none (no result: DRD3 agonist, PI5P4Ka inh, PI4K2A inh, DRD3 antagonist)
Cc1c(C(=O)NC(=S)Nc2cccnc2)cccc1[N+](=O)[O-]	DRD3 antagonist -64.6
Cc1nc2ccccc2c(C)c1C(=O)O	none (no result: DRD3 agonist, PI5P4Ka inh, PI4K2A inh, DRD3 antagonist)
CCN(CC)CCOC(=O)/C=C/c1ccccc1	DRD3 antagonist -63
CCCNC(=O)c1[nH]c(C)c(C(C)=O)c1C	none
Cc1cccc(Cc2cnc(NC(=O)C3=Cc4ccccc4OC3)s2)c1	none (no result: DRD3 agonist, PI5P4Ka inh, PI4K2A inh, DRD3 antagonist)
